From PubChem BioAssay (NCATS)
Inconclusive results are not listed. Activity calls are given as the source filed them.

experiment: qHTS drug screen for cell cycle checkpoint inhibitors in PARPi-resistant BRCA-mutant ovarian cancer cell lines. (AID 1963452); settings: PEO1/OlaR viability, CellTiter-Glo luminescence, 96 h; measured here: PEO4 Z-AUC; stronger effect = lower value
Summary of the method: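 PEO1, PEO4 and PEO1/OlaR ovarian cancer cells, 600 per well, exposed 96 h at 37C to a dilution series. Viability read by CellTiter-Glo luminescence, normalized to DMSO and empty wells; activity summarized as Z-AUC.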

| SMILES | Z-AUC |
| --- | --- |
| Cc1cn(-c2cc(NC(=O)c3ccc(C)c(Nc4nccc(-c5cccnc5)n4)c3)cc(C(F)(F)F)c2)cn1 | 0.0156 |
| CCCCCCCCCC(=O)N[C@@H](Cc1c[nH]c2ccccc12)C(=O)N[C@H](CC(N)=O)C(=O)N[C@@H](CC(=O)O)C(=O)N[C@@H]1C(=O)NCC(=O)N[C@@H](CCCN)C(=O)N[C@@H](CC(=O)O)C(=O)N[C@H](C)C(=O)N[C@@H](CC(=O)O)C(=O)NCC(=O)N[C@H](CO)C(=O)N[C@@H]([C@@H](C)CC(=O)O)C(=O)N[C@@H](CC(=O)c2ccccc2N)C(=O)O[C@@H]1C | -0.85 |
| COc1ccc(OC)c(-c2nnc3ccc(-c4ccc(OC)c(O[C@@H]5CCOC5)c4)nn23)c1 | -1.98 |
| CNC(=O)c1ccc(-c2cnc3ncc(Cc4ccc5ncccc5c4)n3n2)cc1F | 0.0538 |
| Cc1nc2ccc(CN(C)c3ccc(C(=O)N[C@@H](CCC(=O)O)C(=O)O)s3)cc2c(=O)[nH]1 | -0.15 |
| C[C@@H]1CN(CC(=O)Nc2ccc3c(c2)Cc2cccc(-c4cc(=O)cc(N5CCOCC5)o4)c2S3)C[C@H](C)O1 | 0.901 |
| COc1cc(C)c(Sc2cnc(NC(=O)c3ccc(CNC(C)C(C)C)cc3)s2)cc1C(=O)N1CCN(C(C)=O)CC1 (centres undefined) | -0.689 |
| COC(=O)C1=C(C)NC(C)=C(C(=O)OCCN2CCN(C(c3ccccc3)c3ccccc3)CC2)C1c1cccc([N+](=O)[O-])c1 (centres undefined) | 0.196 |
| COc1cc2c(cc1-c1c(C)noc1C)ncc1[nH]c(=O)n([C@H](C)c3ccccn3)c12 | -1.54 |
| CC(=O)OCCN1C(=O)c2c(C)nc3ccc(S(=O)(=O)N4CCOCC4)cc3c2C1=O | 1.26 |
| C1Cc2[nH]nc(-c3nn[nH]n3)c2C1 | -0.646 |
| CC(=O)Nc1nc(C)c(-c2ccc(Cl)c(S(=O)(=O)NCCO)c2)s1 | -1.08 |
| Nc1ccc(C(=O)c2cc3c(ccc4ccccc43)[nH]2)cc1 | -0.792 |
| Nc1nc(NCCNc2ncc(-n3ccnc3)c(-c3ccc(Cl)cc3Cl)n2)ccc1[N+](=O)[O-] | 0.221 |
| Nc1ncnc2c1c(-c1cnc3[nH]ccc3c1)nn2C1CCCC1 | -1.31 |
| CNc1nccc(-c2cccnc2Oc2cc(C(=O)Nc3cccc(C(F)(F)F)c3)ccc2C)n1 | 0.0306 |
| Nc1ccn([C@@H]2CS[C@H](CO)O2)c(=O)n1 | -0.547 |
| O=C(O)Cn1nnc(-c2cc(N3CCC(Oc4cc(F)ccc4Br)CC3)no2)n1 | -1.41 |
| Cn1cc(-c2[nH]c3cc(NC(=O)[C@H](N)C4CCCCC4)cc4c3c2C=NNC4=O)cn1 | -0.421 |
| CN1CCN(c2cc(C(=O)Nc3ccc4c(c3)-c3c(c(C(N)=O)nn3-c3ccc(F)cc3)CC4)c(Cl)cn2)CC1 | -0.0103 |
| Cn1c(CNc2ccc(C(=N)N)cc2)nc2cc(C(=O)N(CCC(=O)O)c3ccccn3)ccc21 | 3.92 |
| CC(C)c1ccc(Cn2ccc3c4c(N)nc(NC5CC5)nc4ccc32)cc1 | -2.38 |
| N#Cc1c(O)c2c(-c3ccc(-c4ccccc4O)cc3)csc2[nH]c1=O | 1.07 |
| Cc1c(C)n(Cc2ccc(-c3ccccc3C(=O)O)cc2)c2ccc(C(=O)N[C@@H](C)c3ccc([N+](=O)[O-])cc3)cc12 | 0.226 |
| O=C(O)c1ccc2c(c1)nc(Nc1cccc(Cl)c1)c1ccncc12 | -0.726 |
| Cc1cc(Nc2nc(N[C@@H](C)c3ccc(F)cc3)c(C#N)cc2F)n[nH]1 | -0.871 |

experiment: qHTS for identification of novel therapeutic agents for treatment of microphthalmiaassociated transcription factor (MiT) renal cell carcinoma (RCC) (AID 1963991); settings: TFE3-RCC UOK109 viability, CellTiter-Glo, 48 h; active = Z-AUC below -0.8 in all three lines; also: potency is read from the fitted curve at half-maximal effect
Summary of the method: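 Curves over 11 concentrations were fitted to CellTiter-Glo luminescence, scaled between empty wells (0%) and DMSO (100%) viability. Cells were UOK109, UOK124 and UOK145 TFE3-fusion RCC lines at 500/well, exposed 48 hours at 37 C.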

| SMILES | Potency |
| --- | --- |
| Nc1ncnc2c1c(-c1cnc3[nH]ccc3c1)nn2C1CCCC1 | 0.264 µM (active) |
| COc1cc(=C2C=c3ccccc3=N2)[nH]c1=Cc1[nH]c(C)cc1C | 8.33 µM (active) |
| C[C@@]12O[C@@H](C[C@]1(O)CO)n1c3ccccc3c3c4c(c5c6ccccc6n2c5c31)CNC4=O | 5.26 µM (active) |

same assay, conditions: TFE3-RCC UOK109 viability, CellTiter-Glo, 48 h; measured here: UOK109 Z-AUC; stronger effect = lower value

| SMILES | z-score |
| --- | --- |
| COC(=O)C1=C(C)NC(C)=C(C(=O)OCCN2CCN(C(c3ccccc3)c3ccccc3)CC2)C1c1cccc([N+](=O)[O-])c1 (centres undefined) | 0.729 |
| C1Cc2[nH]nc(-c3nn[nH]n3)c2C1 | -0.0239 |
| Nc1ncnc2c1c(-c1cnc3[nH]ccc3c1)nn2C1CCCC1 | -2.06 |
| COc1cc(=C2C=c3ccccc3=N2)[nH]c1=Cc1[nH]c(C)cc1C | -1.08 |
| Nc1ccn([C@@H]2CS[C@H](CO)O2)c(=O)n1 | -0.159 |
| O=C(O)Cn1nnc(-c2cc(N3CCC(Oc4cc(F)ccc4Br)CC3)no2)n1 | 0.654 |
| C[C@@]12O[C@@H](C[C@]1(O)CO)n1c3ccccc3c3c4c(c5c6ccccc6n2c5c31)CNC4=O | -1.64 |
| Cn1c(CNc2ccc(C(=N)N)cc2)nc2cc(C(=O)N(CCC(=O)O)c3ccccn3)ccc21 | 1.13 |
| O=C1CCC[C@@H]2[C@H]3CCC[N+]4([O-])CCC[C@@H](CN12)[C@@H]34 (some centres undefined) | 0.308 |
| N#Cc1c(O)c2c(-c3ccc(-c4ccccc4O)cc3)csc2[nH]c1=O | 0.657 |

same assay, conditions: TFE3-RCC viability, CellTiter-Glo, 48 h; measured here: UOK124 Z-AUC; stronger effect = lower value

| SMILES | z-score |
| --- | --- |
| COC(=O)C1=C(C)NC(C)=C(C(=O)OCCN2CCN(C(c3ccccc3)c3ccccc3)CC2)C1c1cccc([N+](=O)[O-])c1 (centres undefined) | 0.516 |
| C1Cc2[nH]nc(-c3nn[nH]n3)c2C1 | 0.708 |
| Nc1ncnc2c1c(-c1cnc3[nH]ccc3c1)nn2C1CCCC1 | -1.51 |
| COc1cc(=C2C=c3ccccc3=N2)[nH]c1=Cc1[nH]c(C)cc1C | -0.978 |
| Nc1ccn([C@@H]2CS[C@H](CO)O2)c(=O)n1 | 0.923 |
| O=C(O)Cn1nnc(-c2cc(N3CCC(Oc4cc(F)ccc4Br)CC3)no2)n1 | 0.371 |
| C[C@@]12O[C@@H](C[C@]1(O)CO)n1c3ccccc3c3c4c(c5c6ccccc6n2c5c31)CNC4=O | -0.853 |
| Cn1c(CNc2ccc(C(=N)N)cc2)nc2cc(C(=O)N(CCC(=O)O)c3ccccn3)ccc21 | 1.05 |
| O=C1CCC[C@@H]2[C@H]3CCC[N+]4([O-])CCC[C@@H](CN12)[C@@H]34 (some centres undefined) | 0.251 |
| N#Cc1c(O)c2c(-c3ccc(-c4ccccc4O)cc3)csc2[nH]c1=O | 0.453 |
